In all, about 5,500 compounds went through this assay and about 2,000 (36%) were called active. Another 18% or so got no clear call; they are omitted. Rule as the data show it: active = normalized growth mostly below about 0.91 (no sharp cut-off); inconclusive = no clear call, values can overlap the other calls; inactive = mostly above about 0.92. The list shows a part of the results.
Assay: chemical genetic growth profiling, strain panel (AID 1159580);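 also: tested at 20 µM; growth read once vehicle control cultures reached saturation at 30 °C; 1 = growth at the plate median or of vehicle wells; lower values mean less growth of the strain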
Conditions: growth OD

Measured: normalized growth

CCCCN(CCCC)CCCOC(=O)c1ccc(N)cc1
inactive: S. cerevisiae deletion strains, locus YJR075W, strain HOC1, active compounds read low 0.981 | S. cerevisiae deletion strains, locus YKL009W, strain mrt4, active compounds read low 0.989 | S. cerevisiae deletion strains, locus YKL068W, active compounds read low 0.969 | S. cerevisiae deletion strains, locus YKL085W, strain MDH1 (second series), active compounds read low 0.987 | S. cerevisiae deletion strains, locus YKL085W, strain MDH1, active compounds read low 0.987 | S. cerevisiae deletion strains, locus YKL160W, strain elf1, active compounds read low 0.995 | S. cerevisiae deletion strains, locus YKL190W, strain CNB1, active compounds read low 0.988 | S. cerevisiae deletion strains, locus YKR001C, strain vps1, active compounds read low 0.98 | S. cerevisiae deletion strains, locus YKR026C, strain gcn3, active compounds read low 0.993 | S. cerevisiae deletion strains, locus YKR091W, strain srl3, active compounds read low 0.992 | S. cerevisiae deletion strains, locus YLL001W, strain dnm1, active compounds read low 0.996 | S. cerevisiae deletion strains, locus YLL026W, active compounds read low 0.995 | S. cerevisiae deletion strains, locus YLL041C, strain sdh2, active compounds read low 0.995 | S. cerevisiae deletion strains, locus YLR027C, strain aat2, active compounds read low 0.996 | S. cerevisiae deletion strains, locus YLR039C, strain RIC1, active compounds read low 0.863 | S. cerevisiae deletion strains, locus YLR058C, strain SHM2, active compounds read low 0.99 | S. cerevisiae deletion strains, locus YLR102C, strain apc9, active compounds read low 1.01 | S. cerevisiae deletion strains, locus YLR113W, strain HOG1, active compounds read low 0.986 | S. cerevisiae deletion strains, locus YLR221C, strain rsa3, active compounds read low 0.98 | S. cerevisiae deletion strains, locus YLR258W, strain gsy2, active compounds read low 0.985 | S. cerevisiae deletion strains, locus YLR262C, strain YPT6 (second series), active compounds read low 0.935 | S. cerevisiae deletion strains, locus YLR262C, strain YPT6, active compounds read low 0.876 | S. cerevisiae deletion strains, locus YLR268W, strain sec22, active compounds read low 0.92 | S. cerevisiae deletion strains, locus YLR320W, strain mms22, active compounds read low 0.993 | S. cerevisiae deletion strains, locus YLR330W, strain CHS5, active compounds read low 0.988 | S. cerevisiae deletion strains, locus YLR342W, strain FKS1 (second series), active compounds read low 1.06 | S. cerevisiae deletion strains, locus YLR342W, strain FKS1, active compounds read low 0.996 | S. cerevisiae deletion strains, locus YLR357W, strain rsc2, active compounds read low 0.99 | S. cerevisiae deletion strains, locus YLR370C, strain arc18, active compounds read low 0.995 | S. cerevisiae deletion strains, locus YLR371W, strain rom2, active compounds read low 0.992 | S. cerevisiae deletion strains, locus YLR384C, strain iki3, active compounds read low 0.995 | S. cerevisiae deletion strains, locus YLR418C, strain cdc73, active compounds read low 1.02 | S. cerevisiae deletion strains, locus YML016C, strain PPZ1, active compounds read low 0.993 | S. cerevisiae deletion strains, locus YML032C, strain rad52, active compounds read low 0.965 | S. cerevisiae deletion strains, locus YML120C, strain ndi1, active compounds read low 0.988 | S. cerevisiae deletion strains, locus YML124C, strain tub3, active compounds read low 0.997 | S. cerevisiae deletion strains, locus YMR058W, strain fet3, active compounds read low 0.999 | S. cerevisiae deletion strains, locus YMR078C, strain ctf18, active compounds read low 0.993 | S. cerevisiae deletion strains, locus YMR125W, strain sto1, active compounds read low 0.992 | S. cerevisiae deletion strains, locus YMR129W, active compounds read low 0.988 | S. cerevisiae deletion strains, locus YMR205C, strain PFK2, active compounds read low 0.991 | S. cerevisiae deletion strains, locus YMR223W, strain ubp8, active compounds read low 1.01 | S. cerevisiae deletion strains, locus YMR231W, strain pep5, active compounds read low 0.997 | S. cerevisiae deletion strains, locus YMR263W, strain SAP30, active compounds read low 0.982 | S. cerevisiae deletion strains, locus YMR307W, strain GAS1, active compounds read low 1.06 | S. cerevisiae deletion strains, locus YNL067W, strain RPL9B, active compounds read low 0.963 | S. cerevisiae deletion strains, locus YNL071W, strain lat1, active compounds read low 0.994 | S. cerevisiae deletion strains, locus YNL128W, strain TEP1, active compounds read low 0.994 | S. cerevisiae deletion strains, locus YNL153C, strain GIM3, active compounds read low 0.976 | S. cerevisiae deletion strains, locus YNL183C, strain NPR1, active compounds read low 0.921 | S. cerevisiae deletion strains, locus YNL209W, strain ssb2, active compounds read low 0.985 | S. cerevisiae deletion strains, locus YNL233W, strain BNI4, active compounds read low 0.985 | S. cerevisiae deletion strains, locus YNL248C, strain rpa49, active compounds read low 0.976 | S. cerevisiae deletion strains, locus YNL250W, strain rad50, active compounds read low 0.983 | S. cerevisiae deletion strains, locus YNL271C, strain bni1, active compounds read low 0.984 | S. cerevisiae deletion strains, locus YNL298W, strain CLA4, active compounds read low 0.978 | S. cerevisiae deletion strains, locus YNL307C, strain MCK1, active compounds read low 0.982 | S. cerevisiae deletion strains, locus YNL322C, strain KRE1 (second series), active compounds read low 0.991 | S. cerevisiae deletion strains, locus YNL322C, strain KRE1, active compounds read low 0.994 | S. cerevisiae deletion strains, locus YNR049C, strain mso1, active compounds read low 0.998 | S. cerevisiae deletion strains, locus YNR052C, strain pop2, active compounds read low 0.992 | S. cerevisiae deletion strains, locus YOL006C, strain TOP1, active compounds read low 0.938 | S. cerevisiae deletion strains, locus YOL012C, strain htz1 0.971 | S. cerevisiae deletion strains, locus YOL147C, strain pex11, active compounds read low 0.989 | S. cerevisiae deletion strains, locus YOR001W, strain rrp6, active compounds read low 0.995 | S. cerevisiae deletion strains, locus YOR061W, strain CKA2, active compounds read low 0.992 | S. cerevisiae deletion strains, locus YOR069W, strain VPS5, active compounds read low 0.995 | S. cerevisiae deletion strains, locus YOR070C, strain gyp1, active compounds read low 0.993 | S. cerevisiae deletion strains, locus YOR080W, strain dia2, active compounds read low 0.996 | S. cerevisiae deletion strains, locus YOR083W, strain WHI5, active compounds read low 0.984 | S. cerevisiae deletion strains, locus YOR106W, strain vam3, active compounds read low 0.995 | S. cerevisiae deletion strains, locus YOR136W, strain idh2, active compounds read low 0.994 | S. cerevisiae deletion strains, locus YOR144C, strain elg1, active compounds read low 0.986 | S. cerevisiae deletion strains, locus YOR184W, strain ser1, active compounds read low 0.979 | S. cerevisiae deletion strains, locus YOR231W, strain MKK1, active compounds read low 0.961 | S. cerevisiae deletion strains, locus YOR265W, strain rbl2, active compounds read low 0.998 | S. cerevisiae deletion strains, locus YOR270C, strain vph1, active compounds read low 1.01 | S. cerevisiae deletion strains, locus YOR290C, strain snf2, active compounds read low 0.986 | S. cerevisiae deletion strains, locus YOR316C, strain cot1, active compounds read low 0.978 | S. cerevisiae deletion strains, locus YPL051W, strain arl3, active compounds read low 0.995 | S. cerevisiae deletion strains, locus YPL055C, strain LGE1, active compounds read low 0.986 | S. cerevisiae deletion strains, locus YPL078C, strain atp4, active compounds read low 0.988 | S. cerevisiae deletion strains, locus YPL106C, strain sse1, active compounds read low 0.977 | S. cerevisiae deletion strains, locus YPL240C, strain hsp82, active compounds read low 0.997 | S. cerevisiae deletion strains, locus YPL241C, strain CIN2, active compounds read low 1 | S. cerevisiae deletion strains, locus YPL256C, strain CLN2, active compounds read low 0.937 | S. cerevisiae deletion strains, locus YPR119W, strain clb2, active compounds read low 0.969 | S. cerevisiae deletion strains, locus YPR141C, strain kar3, active compounds read low 0.987 | S. cerevisiae deletion strains, locus YPR163C, strain tif3, active compounds read low 0.973 | S. cerevisiae deletion strains, locus YPR167C, strain met16, active compounds read low 0.978 | S. cerevisiae deletion strains, strain wtn01, active compounds read low 0.97 | S. cerevisiae strains, strain wild type, active compounds read low 1

— PubChem BioAssay AID1159580 (chemical genetic matrix, 2015)
